The structures appear in SMILES notation. Records with an inconclusive call do not appear. Entries that show only a call come without a potency. The source made the active and inactive calls. Calls follow the shape of the full dose curve.

Acetylcholinesterase (Homo sapiens), sequence (P22303 whole entry, looked up): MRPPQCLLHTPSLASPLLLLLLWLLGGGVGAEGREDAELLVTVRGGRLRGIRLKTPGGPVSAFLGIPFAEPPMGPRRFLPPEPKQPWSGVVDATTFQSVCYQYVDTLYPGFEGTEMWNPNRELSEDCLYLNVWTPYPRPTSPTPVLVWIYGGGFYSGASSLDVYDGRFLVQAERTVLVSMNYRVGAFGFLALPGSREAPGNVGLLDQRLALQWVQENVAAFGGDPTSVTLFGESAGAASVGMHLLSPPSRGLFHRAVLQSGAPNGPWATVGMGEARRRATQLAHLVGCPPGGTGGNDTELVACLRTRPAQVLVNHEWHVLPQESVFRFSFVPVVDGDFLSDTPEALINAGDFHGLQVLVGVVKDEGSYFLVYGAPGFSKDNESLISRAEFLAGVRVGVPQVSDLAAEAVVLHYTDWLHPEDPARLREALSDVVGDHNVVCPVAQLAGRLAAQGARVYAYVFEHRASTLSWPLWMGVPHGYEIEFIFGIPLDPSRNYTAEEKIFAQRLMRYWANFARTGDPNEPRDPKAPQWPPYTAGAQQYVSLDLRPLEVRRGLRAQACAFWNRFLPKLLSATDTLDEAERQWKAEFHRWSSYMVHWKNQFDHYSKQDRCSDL

The first experiment has as its target Acetylcholinesterase (Homo sapiens) (UniProt P22303). Nature of the experiment: Acetylcholinesterase (AChE) small molecule antagonists: colormetric cell-based qHTS assay (AID 1347395). Also: nearly all actives have a fitted effect of over 30% in size. As to conditions: SH-SY5Y cells AChE activity, colorimetric (Ellman); series mostly up to 115 µM. In outline: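 Colorimetric readout: DTNB quantifies thiocholine from acetylthiocholine hydrolysed by endogenous AChE of SH-SY5Y cells (2,000/well, plated overnight). Compound pretreatment 30 min, substrate incubation 90 min, both 37 C.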
A general note: In qHTS, concentration-response curves come from the screen itself.
Turning to `Cc1c(C)c2c(c(C)c1OC(=O)CCC(=O)O)CC[C@@](C)(CCC[C@H](C)CCC[C@H](C)CCCC(C)C)O2`, the Potency entry was “inactive”.

As for `C=CC(C)(CCC=C(C)C)OC(=O)CC` (stereo not given), the Potency result was “inactive”.

Turning to `CC(=O)OC1C2(C)CCC(C2)C1(C)C` (stereo not given), the Potency result was “inactive”.

On to `Brc1cc(Br)c(Oc2cc(Br)c(Br)cc2Br)cc1Br`, for which the Potency entry was “inactive”.

Regarding `CCCCCCCC/C=C\CCCCCCCCO`, the Potency result was “inactive”.

With `CCCCCCCCCCCCCCCC/C=C/C1CC(=O)OC1=O` (stereo not given), the Potency result was “inactive”.

On to `C=C1CC[C@H]2C[C@@H]1C2(C)C`, for which the Potency result was “inactive”.

In the case of `CN(C)c1ccc(SC#N)cc1`, the Potency result was “inactive”.

Regarding `CCCCCCOC(=O)C(C)CC` (stereo not given), the Potency result was “inactive”.

As for `C=CC(OCC)OCC`, the Potency entry is “inactive”.

`Cc1cc2c(cc1CC(=O)c1sccc1S(=O)(=O)Nc1onc(C)c1Cl)OCO2`: the Potency entry is “inactive”.

Consider `CC(C)=CCCC(C)CCOC(=O)C(C)C` (stereo not given), for which the Potency result is “inactive”.

Consider `C=CCOCC(O)CS(=O)(=O)O` (stereo not given), for which the Potency result is “inactive”.

`CCCCOCCCC`: the Potency result was “inactive”.

For the compound `NC(=O)c1ccncc1`, the Potency entry is “inactive”.

Turning to `CCCCCCCCCCCC(=O)[O][Sn]([CH2]CCC)([CH2]CCC)[O]C(=O)CCCCCCCCCCC`, the Potency result is “inactive”.

Turning to `O=C(/C=C/c1ccccc1)OCCc1ccccc1`, the Potency result was “inactive”.

For `Nc1ccn([C@@H]2O[C@H](CO)[C@@H](O)C2(F)F)c(=O)n1`, the Potency result is “inactive”.

As to `FC1(F)C(F)(F)C(F)(F)C2(F)C(F)(F)C(F)(F)C(F)(F)C(F)(F)C2(F)C1(F)F` (stereo not given), the Potency entry is “inactive”.

On to `CCC(CO)(CO)COCC(CC)(CO)CO`, for which the Potency entry was “inactive”.

In the case of `Cc1ccc(CO)cc1`, the Potency entry is “inactive”.

Take `CCCC=O`: the Potency entry is “inactive”.

For `CCCC(=O)C(=O)O`, the Potency result was “inactive”.

On to `ClC(Cl)(Br)Br`, for which the Potency entry was “inactive”.

As for `CCCCCCCCCCCCN1CCOCC1`, the Potency entry was “inactive”.

In the case of `CN(C)c1ccc(N=Nc2ccccc2C(=O)O)cc1`, the Potency entry was “inactive”.

Take `CCC(=O)CC`: the Potency entry is “inactive”.

For `COc1ccccc1OCC(O)CN1CCN(CC(=O)Nc2c(C)cccc2C)CC1` (stereo not given), the Potency entry was “inactive”.

In the case of `COc1ccccc1N1CCN(CCCNc2cc(=O)n(C)c(=O)n2C)CC1`, the Potency entry was “inactive”.

As for `CC(=O)NC(=O)c1ccccc1O`, the Potency result was “inactive”.

As to `Oc1ccc2c(c1)Cc1ccccc1-2`, the Potency entry was “inactive”.

On to `CCC/C=C/CO`, for which the Potency entry is “inactive”.

For `Cc1nc(-c2ccc(Cl)cc2)oc1COC(C)(C)C(=O)O`, the Potency result is “inactive”.

With `CCCCC/C=C/CC1CC(=O)OC1=O` (stereo not given), the Potency entry was “inactive”.

For the compound `OCCCS`, the Potency result is “inactive”.

As to `C=C1CCC2CC1C2(C)C` (stereo not given), the Potency entry is “inactive”.

Consider `Nc1cc(C(=O)O)ccc1Cl`, for which the Potency result was “inactive”.

Regarding `CC(C)(C)c1cc(CO)cc(C(C)(C)C)c1O`, the Potency entry is “inactive”.

`C=C(C)C(=O)OCC`: the Potency result is “inactive”.

Take `C=C(C)CS(=O)(=O)O`: the Potency entry was “inactive”.

The next experiment has the same target. In words: Acetylcholinesterase (AChE) small molecule antagonists: enzyme-based qHTS assay (AID 1347397). Also: nearly all actives have a fitted effect of over 55% in size. As to conditions: Potency: AChE enzyme activity inhibition; outcome: AChE enzyme activity inhibition; series mostly up to 115 µM. In outline: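 Recombinant human AChE (50 mU/mL) preincubated with compound 30 min at room temperature; acetylthiocholine plus DTNB then added, and thiocholine formation read colorimetrically after 10 min at room temperature. DMSO served as vehicle control.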
Turning to `Cc1c(C)c2c(c(C)c1OC(=O)CCC(=O)O)CC[C@@](C)(CCC[C@H](C)CCC[C@H](C)CCCC(C)C)O2`, the Potency entry is “inactive”.

For `C=CC(C)(CCC=C(C)C)OC(=O)CC` (stereo not given), the Potency entry was “inactive”.

As for `CC(=O)OC1C2(C)CCC(C2)C1(C)C` (stereo not given), the Potency entry is “inactive”.

On to `Brc1cc(Br)c(Oc2cc(Br)c(Br)cc2Br)cc1Br`, for which the Potency entry was “inactive”.

In the case of `CCCCCCCC/C=C\CCCCCCCCO`, the Potency result is “inactive”.

`CCCCCCCCCCCCCCCC/C=C/C1CC(=O)OC1=O` (stereo not given): the Potency result is “inactive”.

Turning to `C=C1CC[C@H]2C[C@@H]1C2(C)C`, the Potency entry is “inactive”.

Consider `CN(C)c1ccc(SC#N)cc1`, for which the Potency result was “inactive”.

Take `CCCCCCOC(=O)C(C)CC` (stereo not given): the Potency entry is “inactive”.

As for `C=CC(OCC)OCC`, the Potency result was “inactive”.

For `Cc1cc2c(cc1CC(=O)c1sccc1S(=O)(=O)Nc1onc(C)c1Cl)OCO2`, the Potency entry was “inactive”.

As for `CC(C)=CCCC(C)CCOC(=O)C(C)C` (stereo not given), the Potency entry is “inactive”.

As to `C=CCOCC(O)CS(=O)(=O)O` (stereo not given), the Potency entry is “inactive”.

In the case of `CCCCOCCCC`, the Potency result was “inactive”.

As to `NC(=O)c1ccncc1`, the Potency entry is “inactive”.

Consider `CCCCCCCCCCCC(=O)[O][Sn]([CH2]CCC)([CH2]CCC)[O]C(=O)CCCCCCCCCCC`, for which the Potency entry is “inactive”.

With `O=C(/C=C/c1ccccc1)OCCc1ccccc1`, the Potency result was “inactive”.

For the compound `Nc1ccn([C@@H]2O[C@H](CO)[C@@H](O)C2(F)F)c(=O)n1`, the Potency result was “inactive”.

As for `FC1(F)C(F)(F)C(F)(F)C2(F)C(F)(F)C(F)(F)C(F)(F)C(F)(F)C2(F)C1(F)F` (stereo not given), the Potency result is “inactive”.

Take `CCC(CO)(CO)COCC(CC)(CO)CO`: the Potency result was “inactive”.

Regarding `Cc1ccc(CO)cc1`, the Potency result was “inactive”.

`CCCC=O`: the Potency result is “inactive”.

On to `CCCC(=O)C(=O)O`, for which the Potency entry is “inactive”.

For `ClC(Cl)(Br)Br`, the Potency result was “inactive”.

As for `CCCCCCCCCCCCN1CCOCC1`, the Potency entry was “inactive”.

Consider `CN(C)c1ccc(N=Nc2ccccc2C(=O)O)cc1`, for which the Potency entry is “inactive”.

Turning to `CCC(=O)CC`, the Potency result is “inactive”.

As to `COc1ccccc1OCC(O)CN1CCN(CC(=O)Nc2c(C)cccc2C)CC1` (stereo not given), the Potency result is “inactive”.

In the case of `COc1ccccc1N1CCN(CCCNc2cc(=O)n(C)c(=O)n2C)CC1`, the Potency result is “inactive”.

With `CC(=O)NC(=O)c1ccccc1O`, the Potency result was “inactive”.

In the case of `Oc1ccc2c(c1)Cc1ccccc1-2`, the Potency result was “inactive”.

Turning to `CCC/C=C/CO`, the Potency entry is “inactive”.

As to `Cc1nc(-c2ccc(Cl)cc2)oc1COC(C)(C)C(=O)O`, the Potency result was “inactive”.

For the compound `CCCCC/C=C/CC1CC(=O)OC1=O` (stereo not given), the Potency result is “inactive”.

In the case of `OCCCS`, the Potency result is “inactive”.

Regarding `C=C1CCC2CC1C2(C)C` (stereo not given), the Potency result is “inactive”.

`Nc1cc(C(=O)O)ccc1Cl`: the Potency entry was “inactive”.

Turning to `CC(C)(C)c1cc(CO)cc(C(C)(C)C)c1O`, the Potency entry was “inactive”.

Turning to `C=C(C)C(=O)OCC`, the Potency entry is “inactive”.

In the case of `C=C(C)CS(=O)(=O)O`, the Potency entry is “inactive”.

Values taken from PubChem BioAssay (Tox21).
